Assay results taken from PubChem BioAssay AID1159580 (chemical genetic matrix, 2015).
Where “and” joins values, the source holds several entries; their conditions need not be identical. Equal entries are not always repeated. Screen size: about 5,500 compounds; about 2,000 (36%) were called active. About 18% were inconclusive and are not listed. No stated cut-off is given here; in the data, active means normalized growth mostly below about 0.91 (no sharp cut-off); inconclusive means no clear call, values can overlap the other calls; inactive means mostly above about 0.92. This is one part of the list.

Assay: chemical genetic growth profiling, strain panel (AID 1159580);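 further: tested at 20 µM; growth read once vehicle control cultures reached saturation at 30 °C; 1 = growth at the plate median or of vehicle wells; lower values mean less growth of the strain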
Conditions: growth OD

Measured: normalized growth

CNCCC(Oc1ccc(C(F)(F)F)cc1)c1ccccc1 (stereo unspecified)
active: S. cerevisiae deletion strains, locus YLR039C, strain RIC1, active compounds read low 1.41 [resistant] | S. cerevisiae deletion strains, locus YLR262C, strain YPT6, active compounds read low 1.46 [resistant]
inactive: S. cerevisiae deletion strains, locus YJR075W, strain HOC1, active compounds read low 0.985 and 1.01 | S. cerevisiae deletion strains, locus YKL009W, strain mrt4, active compounds read low 0.959 | S. cerevisiae deletion strains, locus YKL068W, active compounds read low 1 | S. cerevisiae deletion strains, locus YKL085W, strain MDH1 (second series), active compounds read low 0.999 | S. cerevisiae deletion strains, locus YKL085W, strain MDH1, active compounds read low 0.999 | S. cerevisiae deletion strains, locus YKL160W, strain elf1, active compounds read low 0.984 | S. cerevisiae deletion strains, locus YKL190W, strain CNB1, active compounds read low 1.01 | S. cerevisiae deletion strains, locus YKR001C, strain vps1, active compounds read low 1.01 | S. cerevisiae deletion strains, locus YKR026C, strain gcn3, active compounds read low 0.983 | S. cerevisiae deletion strains, locus YKR091W, strain srl3, active compounds read low 0.991 | S. cerevisiae deletion strains, locus YLL001W, strain dnm1, active compounds read low 0.979 | S. cerevisiae deletion strains, locus YLL026W, active compounds read low 0.987 | S. cerevisiae deletion strains, locus YLL041C, strain sdh2, active compounds read low 0.988 | S. cerevisiae deletion strains, locus YLR027C, strain aat2, active compounds read low 0.99 | S. cerevisiae deletion strains, locus YLR058C, strain SHM2, active compounds read low 1.01 | S. cerevisiae deletion strains, locus YLR102C, strain apc9, active compounds read low 0.987 | S. cerevisiae deletion strains, locus YLR113W, strain HOG1, active compounds read low 1.01 | S. cerevisiae deletion strains, locus YLR221C, strain rsa3, active compounds read low 0.985 | S. cerevisiae deletion strains, locus YLR258W, strain gsy2, active compounds read low 0.99 | S. cerevisiae deletion strains, locus YLR262C, strain YPT6 (second series), active compounds read low 1.04 | S. cerevisiae deletion strains, locus YLR268W, strain sec22, active compounds read low 0.985 | S. cerevisiae deletion strains, locus YLR320W, strain mms22, active compounds read low 0.968 | S. cerevisiae deletion strains, locus YLR330W, strain CHS5, active compounds read low 1.01 | S. cerevisiae deletion strains, locus YLR342W, strain FKS1 (second series), active compounds read low 0.982 | S. cerevisiae deletion strains, locus YLR342W, strain FKS1, active compounds read low 0.988 | S. cerevisiae deletion strains, locus YLR357W, strain rsc2, active compounds read low 0.977 | S. cerevisiae deletion strains, locus YLR370C, strain arc18, active compounds read low 0.981 | S. cerevisiae deletion strains, locus YLR371W, strain rom2, active compounds read low 0.985 | S. cerevisiae deletion strains, locus YLR384C, strain iki3, active compounds read low 0.97 | S. cerevisiae deletion strains, locus YLR418C, strain cdc73, active compounds read low 0.983 | S. cerevisiae deletion strains, locus YML016C, strain PPZ1, active compounds read low 1.02 | S. cerevisiae deletion strains, locus YML032C, strain rad52, active compounds read low 0.998 | S. cerevisiae deletion strains, locus YML120C, strain ndi1, active compounds read low 0.993 | S. cerevisiae deletion strains, locus YML124C, strain tub3, active compounds read low 0.992 | S. cerevisiae deletion strains, locus YMR058W, strain fet3, active compounds read low 0.99 | S. cerevisiae deletion strains, locus YMR078C, strain ctf18, active compounds read low 0.999 | S. cerevisiae deletion strains, locus YMR125W, strain sto1, active compounds read low 0.989 | S. cerevisiae deletion strains, locus YMR129W, active compounds read low 0.998 | S. cerevisiae deletion strains, locus YMR205C, strain PFK2, active compounds read low 0.967 | S. cerevisiae deletion strains, locus YMR223W, strain ubp8, active compounds read low 0.996 | S. cerevisiae deletion strains, locus YMR231W, strain pep5, active compounds read low 0.992 | S. cerevisiae deletion strains, locus YMR263W, strain SAP30, active compounds read low 0.995 | S. cerevisiae deletion strains, locus YMR307W, strain GAS1, active compounds read low 1.09 | S. cerevisiae deletion strains, locus YNL067W, strain RPL9B, active compounds read low 1.01 | S. cerevisiae deletion strains, locus YNL071W, strain lat1, active compounds read low 0.993 | S. cerevisiae deletion strains, locus YNL128W, strain TEP1, active compounds read low 0.992 and 1.03 | S. cerevisiae deletion strains, locus YNL153C, strain GIM3, active compounds read low 1.01 | S. cerevisiae deletion strains, locus YNL175C, strain NOP13, active compounds read low 1.01 | S. cerevisiae deletion strains, locus YNL183C, strain NPR1, active compounds read low 0.986 | S. cerevisiae deletion strains, locus YNL197C, strain WHI3, active compounds read low 0.979 | S. cerevisiae deletion strains, locus YNL209W, strain ssb2, active compounds read low 1.01 | S. cerevisiae deletion strains, locus YNL224C, strain SQS1, active compounds read low 1.04 | S. cerevisiae deletion strains, locus YNL233W, strain BNI4, active compounds read low 1.01 | S. cerevisiae deletion strains, locus YNL248C, strain rpa49, active compounds read low 0.99 | S. cerevisiae deletion strains, locus YNL250W, strain rad50, active compounds read low 0.996 | S. cerevisiae deletion strains, locus YNL271C, strain bni1, active compounds read low 0.99 | S. cerevisiae deletion strains, locus YNL298W, strain CLA4, active compounds read low 0.988 | S. cerevisiae deletion strains, locus YNL307C, strain MCK1, active compounds read low 0.993 | S. cerevisiae deletion strains, locus YNL322C, strain KRE1 (second series), active compounds read low 0.986 | S. cerevisiae deletion strains, locus YNL322C, strain KRE1, active compounds read low 1 | S. cerevisiae deletion strains, locus YNR049C, strain mso1, active compounds read low 0.987 | S. cerevisiae deletion strains, locus YNR052C, strain pop2, active compounds read low 1 | S. cerevisiae deletion strains, locus YOL006C, strain TOP1, active compounds read low 0.884 | S. cerevisiae deletion strains, locus YOL012C, strain htz1 0.953 | S. cerevisiae deletion strains, locus YOL147C, strain pex11, active compounds read low 0.995 | S. cerevisiae deletion strains, locus YOR001W, strain rrp6, active compounds read low 0.985 | S. cerevisiae deletion strains, locus YOR061W, strain CKA2, active compounds read low 1.01 | S. cerevisiae deletion strains, locus YOR069W, strain VPS5, active compounds read low 0.998 | S. cerevisiae deletion strains, locus YOR070C, strain gyp1, active compounds read low 0.99 | S. cerevisiae deletion strains, locus YOR080W, strain dia2, active compounds read low 0.997 | S. cerevisiae deletion strains, locus YOR083W, strain WHI5 (second series), active compounds read low 0.908 | S. cerevisiae deletion strains, locus YOR083W, strain WHI5, active compounds read low 0.982 | S. cerevisiae deletion strains, locus YOR106W, strain vam3, active compounds read low 0.986 | S. cerevisiae deletion strains, locus YOR136W, strain idh2, active compounds read low 0.99 | S. cerevisiae deletion strains, locus YOR144C, strain elg1, active compounds read low 0.995 | S. cerevisiae deletion strains, locus YOR184W, strain ser1, active compounds read low 1 | S. cerevisiae deletion strains, locus YOR231W, strain MKK1, active compounds read low 1.02 | S. cerevisiae deletion strains, locus YOR265W, strain rbl2, active compounds read low 0.995 | S. cerevisiae deletion strains, locus YOR270C, strain vph1, active compounds read low 0.9 | S. cerevisiae deletion strains, locus YOR290C, strain snf2, active compounds read low 0.981 | S. cerevisiae deletion strains, locus YOR316C, strain cot1, active compounds read low 1 | S. cerevisiae deletion strains, locus YPL051W, strain arl3, active compounds read low 0.992 | S. cerevisiae deletion strains, locus YPL055C, strain LGE1, active compounds read low 1.02 and 1 | S. cerevisiae deletion strains, locus YPL078C, strain atp4, active compounds read low 0.983 | S. cerevisiae deletion strains, locus YPL106C, strain sse1, active compounds read low 0.971 | S. cerevisiae deletion strains, locus YPL240C, strain hsp82, active compounds read low 0.997 | S. cerevisiae deletion strains, locus YPL241C, strain CIN2, active compounds read low 1 | S. cerevisiae deletion strains, locus YPL256C, strain CLN2, active compounds read low 1.06 | S. cerevisiae deletion strains, locus YPR119W, strain clb2, active compounds read low 1 | S. cerevisiae deletion strains, locus YPR141C, strain kar3, active compounds read low 0.999 | S. cerevisiae deletion strains, locus YPR163C, strain tif3, active compounds read low 0.998 | S. cerevisiae deletion strains, locus YPR167C, strain met16, active compounds read low 0.992 | S. cerevisiae deletion strains, strain wtn01, active compounds read low 1.01 | S. cerevisiae strains, strain wild type, active compounds read low 0.998
